Reference: PubChem BioAssay AID720650 (Broad Institute, 2013)
Calls of active or inactive are those of the source. The rule behind the calls is not given here.

Experiment: C difficile toxins, biochemical counterscreen, UDPG substrate absence, confirmatory dose response (AID 720650)
Details: series mostly up to 19.5 µM; activity change, negative = inhibition: at the top concentration

Structure (SMILES)	AC50	activity change, negative = inhibition
C=CCNc1n[nH]c(=S)s1	> 39 µM (inactive)	
Oc1ccc(/C=N/Nc2ncnc3nc[nH]c23)cc1		18% (inactive)
O=C(C[C@H]1CC[C@@H]2[C@H](COC[C@@H](O)CN2C(=O)c2ccccn2)O1)NC1CCC1		-8.48% (inactive)
Fc1cccc(NC(=S)NNc2c3ccccc3nc3ccccc23)c1		-12.2% (inactive)
CC(C(=O)OCC(=O)c1c(N)n(C)c(=O)n(C)c1=O)N1C(=O)c2ccccc2C1=O (stereo not drawn)		-5.17% (inactive)
CCCNC(=O)N1CC[C@@H]2[C@@H](CO)N(C)c3ccc(-c4ccc(F)cc4)cc3[C@@H]21	4.27 µM (active)	
COc1cc(C(=O)Nc2scc(-c3ccccc3)c2C(=O)O)cc(OC)c1OC	13.9 µM (active)	
Nn1c(SCc2ccccc2F)nnc1-c1ccccn1		4.52% (inactive)
O=c1c2ccccc2nc(/C=C/c2ccc(O)cc2)n1-c1ccccc1O	> 39 µM (inactive)	
Cc1cc(C(=O)Nc2ncc(C)s2)c2ccccc2n1		3.29% (inactive)
Cc1ccc(-c2nc3ccc([N+](=O)[O-])cc3[nH]2)cc1	7.38 µM (active)	
O=C(NNC(=O)c1cccc2ccccc12)c1cccc(F)c1		-8.12% (inactive)
COc1ccc(S(=O)(=O)N2CCOCC2)cc1NC(=O)COC(=O)c1[nH]c(C)c(C(C)=O)c1C	> 39 µM (inactive)	
CCc1ccccc1NC(=O)CN1CCN(CC(=O)NCc2ccc(Cl)cc2)CC1		5.72% (inactive)
C=CCn1c(SCC(=O)N2CC(=O)Nc3ccccc32)nc2scc(-c3ccccc3)c2c1=O		-7.62% (inactive)
CCC(=O)N1CC[C@@H]2[C@H]1c1cc(-c3ccc(OC)cc3)ccc1N(C)[C@H]2CO	> 20 µM (inactive)	
Cc1cc(N/N=C/c2ccncc2)nc2ccccc12		-3.14% (inactive)
Clc1ccc(/C=C/c2ncc[nH]2)c(Cl)c1		-10.7% (inactive)
O=C1COc2ccc(C(=O)COC(=O)CNS(=O)(=O)c3cccc(F)c3)cc2N1		-7.12% (inactive)

Structure (SMILES)	AC50	activity change, negative = inhibition
CNC(=O)C1Cc2c(-c3ccccc3Oc3ccccc3)ccnc2O1 (stereo not drawn)	> 39 µM (inactive)	
COc1ccc(NC(=O)C2CC(=O)N(c3ccccc3F)C2)cc1S(=O)(=O)N1CCCCC1 (stereo not drawn)		5.52% (inactive)
Cc1ccc(C2=NS(=O)(=O)N(C)C(C(=O)NCc3ccc4c(c3)OCO4)=C2)cc1		-9.33% (inactive)
C[C@@H]1CN([C@@H](C)CO)C(=O)c2c(c3ccccc3n2C)-c2ccccc2CO[C@@H]1CN(C)C		-5.57% [at 21 µM] (inactive)
COc1ccc(NC(=O)Cn2cnc3sc(C)c(S(=O)(=O)N4CCOCC4)c3c2=O)c(OC)c1		-10.3% (inactive)
COc1ccccc1/C=C/c1onc(C)c1S(=O)(=O)N1CCC(C(=O)NC(C)C)CC1		-4.21% (inactive)
CCOC(CCNC(=O)c1cn(CCOC)c(=O)c2c1c1ccccc1n2C)OCC		5.74% (inactive)
COc1ccc(C2=NS(=O)(=O)N(C)C(C(=O)NCc3ccccc3)=C2)cc1OC		-0.969% (inactive)
O=C1OCC/C1=C\c1ccc(O)cc1	9.75 µM (active)	
COc1ccccc1Oc1cn[nH]c1-c1ccc(O)cc1O	11.6 µM (active)	
Oc1ccc(NC(=S)Nc2ccccc2)cc1	18.6 µM (active)	
COCC(=O)N1CC[C@H]2[C@@H]1c1cc(-c3ccc(OC)cc3)ccc1N(C)[C@H]2CO	7.62 µM (active)	
Cc1cc(C)nc(/N=C(\N)Nc2ccccc2-c2ccccc2)n1	> 39 µM (inactive)	
CCOc1ccccc1/C=C/c1onc(C)c1S(=O)(=O)N1CCC(C(=O)NC(C)C)CC1		2.28% (inactive)
Cc1cc(N/N=C/c2ccc(O)cc2)c2cccc(C)c2n1	16.3 µM (active)	
CNC(=O)C1CCN(S(=O)(=O)c2c(C)noc2/C=C/c2cccc(C)c2)CC1		-11.4% (inactive)
CCCNC(=O)C[C@H]1CC[C@@H]2[C@H](COc3ccc(NC(=O)c4ccc(Cl)cc4)cc3C(=O)N2C)O1	> 39 µM (inactive)	
CC1=C(C(=O)OCC2CCCO2)C(c2coc3ccccc3c2=O)C2=C(CCCC2=O)N1 (stereo not drawn)		-5.85% (inactive)
CC(C)Cc1nnc(NC(=O)CCC(=O)NCc2ccccc2Cl)s1		-3.67% (inactive)
